Compound activity (PubChem)
SF1 inhibitor – blocks the human nuclear receptor SF-1 | Q13285 | AID 525 | 0.55% of 65,000 active | CHO-K1 Gal4-SF-1 LBD luciferase reporter | inhibition, % at 10 µM;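 active means inhibition above the mean inhibition of all tested compounds plus 3 SD, cut at about 48% in these data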;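 further: 0% = SF-1 transfected cells with DMSO and 100% = mock-transfected cells lacking SF-1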
Target sequence (Q13285 whole entry, looked up, the tested form may be a part): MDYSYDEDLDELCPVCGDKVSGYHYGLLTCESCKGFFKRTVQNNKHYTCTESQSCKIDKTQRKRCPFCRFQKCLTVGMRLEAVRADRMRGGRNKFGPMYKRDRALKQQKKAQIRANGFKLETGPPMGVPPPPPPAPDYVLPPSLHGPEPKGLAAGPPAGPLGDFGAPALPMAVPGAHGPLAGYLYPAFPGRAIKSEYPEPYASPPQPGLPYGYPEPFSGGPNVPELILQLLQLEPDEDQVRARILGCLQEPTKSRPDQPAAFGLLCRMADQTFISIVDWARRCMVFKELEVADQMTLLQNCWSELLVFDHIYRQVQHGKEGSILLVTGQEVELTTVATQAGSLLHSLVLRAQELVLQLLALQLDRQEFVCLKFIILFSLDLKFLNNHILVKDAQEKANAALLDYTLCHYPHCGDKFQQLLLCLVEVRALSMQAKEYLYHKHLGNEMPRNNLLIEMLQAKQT
The depositor's hits bear a star. Shown is part of a subset that was picked to be rich in hits.

SMILES	SF1 inhibitor
COC(=O)c1ccc(C(c2c(N)n(Cc3ccccc3)c(=O)n(C)c2=O)N2CCOCC2)cc1 (centres undefined)	0
COc1ccccc1NC(=O)N1CCN(c2ccccn2)CC1	13
CC(C)NCC(O)Cn1c2c(c3ccccc31)CCc1c-2cnn1-c1ccccc1 (centres undefined)	52*
Cc1cc(=O)oc2cc(OCC(=O)OCc3nnc(-c4ccccc4)o3)ccc12	-6
CCN1CCN(c2ncnc3c2cnn3-c2ccccc2)CC1	-56
O=C(CN(C1CCCCC1)S(=O)(=O)c1ccc(Cl)cc1)NCCCO	-2
CC(=O)Cc1nsc(NC(=O)c2cc(-c3cccc(C(F)(F)F)c3)oc2C)n1	-2
CCc1ccc(-c2cn3nc(C)c(C)nc3n2)cc1	81*
CC(C)Nc1nc(SCC(=O)Nc2ccccc2)nc(N2CCOCC2)n1	-3
CCN(CC)c1ccc2c(c1)CCCN2	5
COc1ccc(CNC(=O)C2CC(=O)N(c3ccc(OCC(=O)N4C(C)CCCC4C)cc3)C2)cc1 (centres undefined)	15
COC(=O)c1sc(NC(=O)CSc2nnnn2-c2ccc(C)cc2C)nc1C	22
CCC(=O)Nc1ccc(-c2nnc(-c3ccccc3)o2)cc1	-34
CC(CCc1ccccc1)NC(=O)C1CCN(C(=O)c2sccc2-n2cccc2)CC1 (centres undefined)	8
Cn1c(-c2ccc3c(c2)OCO3)cnc1NCc1ccccc1	-68
c1ccc(/N=C2\N=C(Nc3ccccn3)c3ccccc32)nc1	86*
CCCCOc1ccc(-c2ncc(Cl)cn2)cc1	-26
Cc1ccc(Cn2c(CN3CC(C)OC(C)C3)nc3c2c(=O)n(C)c(=O)n3C)cc1 (centres undefined)	15
COC(=O)c1ccc(S(=O)(=O)NCCSc2nnc3c4ccccc4n(C)c3n2)cc1	-2
Cc1c(C(=O)OCCOC(C)C)[nH]c2c1C(=O)CC(C)(C)C2	8
O=C(c1ccc(NC2=NC3CS(=O)(=O)CC3S2)cc1)N1CCc2ccccc2C1 (centres undefined)	2
Cc1nc(NCc2ccco2)c2oc3ccccc3c2n1	18
CC1CCCN(Cc2nc3c(c(=O)n(C)c(=O)n3C)n2CCCc2ccccc2)C1 (centres undefined)	14
O=C(c1ccccc1)c1ccccc1C(=O)N1CCOCC1	22
COC(=O)/C(=C1/Oc2cc(C)oc(=O)c2S1)C(F)(F)F	96*
SMILES	SF1 inhibitor
O=C(Nc1ccc(N2CCOCC2)cc1)c1cnsn1	69*
CCc1c(C#N)c(N)nc(SCC(=O)OCc2ccccc2)c1C#N	-2
O=C(c1ccccc1)C(CCC(CN1CCOCC1)C(=O)c1ccccc1)CN1CCOCC1 (centres undefined)	74*
O=C(NCC1CCCO1)c1cccc(-n2cnnn2)c1 (centres undefined)	12
CNc1ccccc1-n1ccc(-c2ccccc2)n1	-18
Nc1nnnn1/N=C/C(Br)=C/c1ccccc1	96*
COC(=O)CCc1c(C)nn(-c2ccccc2)c1C	-9
O=C(CSc1nnc(COc2cccc3cccnc23)o1)N1CCc2ccccc21	53*
CCOc1ccccc1C(=O)N1CCN(c2cccc(Cl)c2)CC1	55*
O=C1c2ccccc2C(O)N1Cc1ccc2c(c1)OCO2 (centres undefined)	-14
COc1ccccc1-c1nnc2n1N=C(c1ccc(O)c(O)c1)CS2	67*
CSCC[C@H](NC(=O)NCCC1=CCCCC1)C(=O)O	-9
COCCNC(=O)CSCc1nc(-c2ccc(SC)cc2)oc1C	90*
CCc1ccc(N2CCCn3c2nc2c3c(=O)n(CCN3CCOCC3)c(=O)n2C)cc1	-18
O=C(CN1CCN(c2ccccn2)CC1)Nc1cccc(C(F)(F)F)c1	16
COc1ccccc1C(=O)NCc1ccc2c(c1)OCO2	28
CCCc1cc(=O)oc2cc3oc(C)c(C)c3cc12	2
O=C(c1cc(-c2cccc(O)c2)on1)N1CCN(C(c2ccccc2)c2ccccc2)CC1	5
O=C(CCCc1cccs1)Nc1nc2c(s1)CCCC2	-73
O=C(NCC1CCCO1)c1ccc(COCC(F)(F)C(F)F)cc1 (centres undefined)	-12
Cc1occc1C(=O)n1nnc2ccccc21	5
Cc1c(C(=O)Nc2ccccc2)sc2nc(-c3ccccc3)cn12	-54
CCc1ccc(-c2nc(CSCC(=O)NCCCN3CCCC3=O)c(C)o2)cc1	63*
CCN(CC)c1ccc2cc(NC(=O)CCC(=O)O)c(=O)oc2c1	59*
O=C(Cc1ccc(Cl)cc1)Nc1ccc(N2CCN(C(=O)c3ccco3)CC2)cc1	10
SMILES	SF1 inhibitor
Cc1cccc(CN2CCC(CNC(=O)C3CCCN(S(=O)(=O)c4cnc[nH]4)C3)CC2)c1 (centres undefined)	-3
Cc1ccc(N=Cc2ccc[nH]2)c(O)c1	-9
O=C(Nc1ccc2c(c1)CCC2)c1cnccn1	-55
CCOCCCNC(=O)CS(=O)(=O)Cc1nc(-c2cccc(OC)c2)oc1C	-6
CCOc1ccccc1NC(=O)c1ccccc1NS(C)(=O)=O	-4
O=C(Nc1cccc(-c2nc3cc(Cl)ccc3o2)c1)C1CCCO1 (centres undefined)	-81
Cc1onc(-c2ccccc2Cl)c1-c1nc(-c2ccccn2)no1	-7
CC(=O)N1CCc2c(sc(NC(=O)c3ccc4c(c3)OCCO4)c2C#N)C1	-77
Cc1cc(C)n2c3c(c(C#N)c2n1)CCCC3	-23
Cn1c(-c2ccc(F)cc2)cnc1SCC(=O)Nc1ccccc1N1CCOCC1	-70
COc1ccc(-n2c(N)c(C(=O)NCc3ccco3)c3nc4ccccc4nc32)c(OC)c1	6
CCCCOC(=O)c1[nH]c2c(c1C)C(=O)CC(c1cc(OC)c(OC)c(OC)c1)C2 (centres undefined)	54*
C=CCn1c2ccccc2c2nnc(SCCCn3c(=O)[nH]c4ccccc43)nc21	6
CC(C)Oc1ccc(/C(O)=C2/C(=O)C(=O)N(CCN(C)C)C2c2ccco2)cc1 (centres undefined)	-28
CC(C)c1nc2oc3c(N4CCNCC4)ncnc3c2c2c1CCC2	-15
O=C(Nc1ccc(S(=O)(=O)N2CCOCC2)cc1)c1cccs1	-1
COc1ccc(C)cc1NC(=O)c1cc2c(CO)cnc(C)c2oc1=N	-24
COc1cc(CNC2CCC(C)C2)cc(OC)c1 (centres undefined)	6
O=C(OC(C(=O)NCc1ccc2c(c1)OCO2)c1ccc(Cl)cc1)c1ccco1 (centres undefined)	5
COCCNC(=O)c1c[nH]c2ccc(OC)cc2c1=O	-9
CCOC(=O)c1[nH]nc(N)c1NC(=O)c1ccc(Cl)cc1Cl	-27
c1ccc(-c2n[nH]c(-c3ccccn3)n2)nc1	-78
COc1cc(C2C(C#N)=C(C)NC3=C2C(=O)c2ccccc23)cc(OC)c1OC (centres undefined)	82*
